Measured values published in PubChem BioAssay AID2590 (National Center for Advancing Translational Sciences (NCATS), 2010).
Values joined by “and” are separate entries in the source; they are usually repeats but may differ in a detail not shown here. Identical values can stand only once. Results filed as inconclusive are left out. A number with no mark means an inactive call. Active and inactive are the calls of the source. Calls follow the shape of the dose curve; as a rule, active = well fitted curve in the direction sought with a large enough effect; inconclusive = small, poorly fitted or top-dose-only effect, or another doubt; inactive = no such curve, though single readings can be large or run the other way.

Target: Lysosomal acid glucosylceramidase (Homo sapiens) (UniProt P04062)
Assay: qHTS Assay for Inhibitors and Activators of N370S glucocerebrosidase as a Potential Chaperone Treatment of Gaucher Disease: Primary Screen Confirmation;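 as to activity change, negative = inhibition: 0% = enzyme with DMSO and -100% = no enzyme basal signal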
Conditions: N370S glucocerebrosidase enzyme activity, fluorogenic substrate; series mostly up to 54 µM; activity change, negative = inhibition: at the top concentration
Description: NIH Chemical Genomics Center [NCGC]
NIH Molecular Libraries Probe Production Centers Network [MLPCN]
Assay Submitter (PI): Wei Zheng
Glucocerebrosidase (GC) catalyzes the hydrolysis of beta-glucocerebroside to glucose and ceramide in lysosomes. Mutations in the glucocerebrosidase gene result in Gaucher disease, an autosomal recessive lysosomal storage disorder. Many of the mutations encountered in patients with Gaucher disease are missense alterations that may cause misfolding, decreased stability and/or mistrafficking of this lysosomal protein. […] These inhibitors include iminosugar analogs and three non-iminosugar inhibitors identified from a previous HTS of 62,000 compounds with the wild type recombinant enzyme. However, the enhancement of enzyme activity by the chaperone action of an enzyme inhibitor must be balanced against the direct inhibition of the enzyme. An enzyme activator could also function as a chaperone by binding to the enzyme and helping to correct its misfolding and mistrafficking. While activators for GC have not yet been identified, they may have better therapeutic potential than inhibitors. Therefore the discovery and development of chemical activators may provide a new strategy for the chaperone therapy.
We have optimized a new assay using N370S mutant GC derived from the spleen of a Gaucher patient. […] In addition, the MLPCN compound library has expanded, which increases the chance of finding new and better probes.
NCGC Assay Protocol Summary:
This is a fluorogenic enzyme assay with 4-methylumbelliferyl-beta-D-glucopyranoside as the substrate and N370S glucocerebrosidase from human spleen homogenate as the enzyme preparation. Upon the hydrolysis of this fluorogenic substrate, the resulting product, […] which can be detected by a standard fluorescence plate reader. Data were normalized to the controls for basal activity (without enzyme) and 100% activity (with enzyme). The AC50 values were determined from concentration-response data modeled with the standard Hill equation.
Assay buffer: 50 mM citric acid (titrated with potassium phosphate to pH 5.0), 100 mM potassium chloride, 10 mM sodium chloride, 1 mM magnesium chloride, 0.01% Tween-20.
1536-well assay protocol:
(1) Add 2 ul/well of spleen homogenate (27 ug final)
(2) Add 23 nL compounds in DMSO solution. The final titration was 0.5 nM to 58 uM.
(3) Add 2 ul of substrate (1 mM final)
(4) Incubate at 37C for 40 min.
(5) Add 2 ul stop solution (1M NaOH and 1M Glycine mixture, pH 10)
(6) Detect the assay plate in a ViewLux plate reader (PerkinElmer) with Ex=365 nm and Em=440nm.
Keywords: Glucocerebrosidase, beta-glucosidase, Gaucher Disease, pharmacological chaperone, chaperone therapy, high throughput screening, glucocerebrosidase inhibitor, MLSMR, MLSCN, NIH Roadmap, qHTS and NCGC
Potency is read from the fitted curve at half-maximal effect.

Chain of Lysosomal acid glucosylceramidase (Homo sapiens) (P04062 whole entry N409S): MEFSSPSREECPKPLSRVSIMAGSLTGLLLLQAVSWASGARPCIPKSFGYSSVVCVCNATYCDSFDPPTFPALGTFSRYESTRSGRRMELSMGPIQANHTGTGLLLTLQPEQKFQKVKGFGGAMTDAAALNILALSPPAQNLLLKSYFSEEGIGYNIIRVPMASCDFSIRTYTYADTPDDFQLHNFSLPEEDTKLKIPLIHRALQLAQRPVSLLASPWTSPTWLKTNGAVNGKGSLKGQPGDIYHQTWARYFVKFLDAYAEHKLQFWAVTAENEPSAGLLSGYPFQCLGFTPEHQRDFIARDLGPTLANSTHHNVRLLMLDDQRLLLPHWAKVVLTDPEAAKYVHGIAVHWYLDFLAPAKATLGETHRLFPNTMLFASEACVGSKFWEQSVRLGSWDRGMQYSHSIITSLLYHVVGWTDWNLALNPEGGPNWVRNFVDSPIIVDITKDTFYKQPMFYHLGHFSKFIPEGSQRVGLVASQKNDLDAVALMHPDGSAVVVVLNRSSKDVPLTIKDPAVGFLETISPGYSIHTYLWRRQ

Row | SMILES | Potency | activity change, negative = inhibition
1 | O=S(=O)(c1cc(Cl)cc(Cl)c1)N1CCN(c2nc(-c3cccs3)nc3ccccc23)CC1 | 2.53 µM (active) | –
2 | Cc1cc(C)cc(N(CC(=O)Nc2ccc(C)cc2Cl)S(=O)(=O)c2c(C)[nH]c(=O)[nH]c2=O)c1 | 1.63 µM (active) | –
3 | Cc1cc(C)cc(N(CC(=O)NC2CCCCCC2)S(=O)(=O)c2c(C)[nH]c(=O)[nH]c2=O)c1 | 1.12 µM (active) | –
4 | O=C(c1ccccc1)N1CCN(c2nc(-c3cccs3)nc3ccccc23)CC1 | 1.42 µM (active) | –
5 | CC(=O)N1CCN(C(=O)c2cc(-c3ccc(Cl)s3)nc3ccccc23)CC1 | – | -3.72%
6 | CCCCN(CCCNC(=S)NCCCc1cnc[nH]1)c1ccc(Br)cn1 | 8.18 µM (active) | –
7 | CC(=O)c1ccccc1S(=O)(=O)N1CCN(c2nc(-c3cccs3)nc3ccccc23)CC1 | 3.26 µM (active) | –
8 | Cc1ccc(S(=O)(=O)N2CCN(c3nc(-c4ncco4)nc4ccccc34)CC2)cc1 | 9.02 µM (active) | –
9 | C#CCOCCOCCOCCNc1nc(N2CCN(C(=O)CCCCCCCCCCNC(=O)[C@H](CCCCN)n3cc(C)nn3)CC2)nc(N2CCN(C(=O)CCCCCCCCCCNC(=O)[C@H](CCCN=C(N)N)n3cc(C[C@@H](C)CC)nn3)CC2)n1 | 7.3 µM (active) | –
10 | COc1cccc(S(=O)(=O)N2CCN(c3nc(-c4cccs4)nc4ccccc34)CC2)c1 | 0.819 µM (active) | –
11 | O=S(=O)(c1ccc(Cl)cc1)N1CCN(c2nc(Nc3cc(Cl)ccc3O)nc3ccccc23)CC1 | 2.59 µM (active) | –
12 | CC(C)S(=O)(=O)N1CCN(c2nc(-c3cccs3)nc3ccccc23)CC1 | 5.07 µM (active) | –
13 | O=S(=O)(c1ccc(C(F)(F)F)cc1)N1CCN(c2nc(-c3cccs3)nc3ccccc23)CC1 | 2.53 µM (active) | –
14 | N=c1c(S(=O)(=O)c2ccccc2)cc2c(=O)n3ccccc3nc2n1CCCN1CCOCC1 | – | -19.7%
15 | NC(=NCCCCCCN=C(N)/N=C(\N)Nc1ccc(Cl)cc1)/N=C(\N)Nc1ccc(Cl)cc1 | 11.6 µM (active) and 18.3 µM (active) and 16.3 µM (active) | –
16 | COc1cccc(CN(C)c2nc(-c3cccs3)nc3ccccc23)c1 | 2.01 µM (active) | –
17 | NS(=O)(=O)c1ccc(S(=O)(=O)N2CCN(c3nc(-c4cccs4)nc4ccccc34)CC2)cc1 | 3.26 µM (active) | –
18 | CCCCNC(=O)c1cc2c(=O)n3cccc(C)c3nc2s1 | – | 23.8%
19 | COc1ccc(S(=O)(=O)N2CCN(c3nc(-c4ccccc4)nc4ccccc34)CC2)cc1 | 3.66 µM (active) | –
20 | CN1CCOc2cc(S(=O)(=O)N3CCN(c4nc(-c5cccs5)nc5ccccc45)CC3)ccc21 | 0.58 µM (active) | –

Row | SMILES | Potency | activity change, negative = inhibition
21 | O=S(=O)(Cc1ccccc1)N1CCN(c2nc(-c3cccs3)nc3ccccc23)CC1 | 2.25 µM (active) | –
22 | S=C(NCCCN(Cc1ccc(Cl)c(Cl)c1)c1ccc(Br)cn1)NCCc1cnc[nH]1 | 18.3 µM (active) | –
23 | Cc1ccc(S(=O)(=O)N2CCN(c3nc(-c4cccs4)cc4ccccc34)CC2)cc1 | 3.26 µM (active) | –
24 | CCOC(=O)c1ccc(S(=O)(=O)N2CCN(c3nc(-c4cccs4)nc4ccccc34)CC2)cc1 | 0.819 µM (active) | –
25 | CS(=O)(=O)N1CCN(c2nc(-c3cccs3)nc3ccccc23)CC1 | 11.4 µM (active) | –
26 | CC(C)(C)c1ccc(S(=O)(=O)N2CCN(c3nc(-c4cccs4)nc4ccccc34)CC2)cc1 | 1.3 µM (active) and 1.46 µM (active) | –
27 | CCCCN(Cc1ccc(Cl)c(Cl)c1)c1ccc(Br)cn1 | – | -6.38%
28 | CN(CCCc1cnc[nH]1)C(=S)NCCCN(Cc1ccc(Cl)cc1)c1ccc(Br)cn1 | 11.4 µM (active) | –
29 | Cc1cc(C)cc(N(CC(=O)Nc2ccc(Br)cc2)S(=O)(=O)c2c(C)[nH]c(=O)[nH]c2=O)c1 | 2.06 µM (active) | –
30 | Cc1ccc(Nc2cc(C)nc(-c3ccccc3)n2)cc1 | 4.11 µM (active) | –
31 | Cc1ccc(S(=O)(=O)C2CCN(c3nc(-c4cccs4)nc4ccccc34)CC2)cc1 | 8.19 µM (active) | –
32 | c1ccc(CNc2nc(-c3ccccc3)nc3ccccc23)cc1 | 10.1 µM (active) | –
33 | COc1ccc(S(=O)(=O)N2CCN(c3nc(-c4cccs4)nc4ccccc34)CC2)cc1 | 0.819 µM (active) | –
34 | COc1ccccc1NC(=O)COc1ccccc1C(=O)Nc1ccccc1 | – | 10.7%
35 | O=C(NCCCc1cnc[nH]1)NCCCN(Cc1ccc(Cl)c(Cl)c1)c1ccc(Br)cn1 | 1.03 µM (active) | –
36 | S=C(NCCCc1cnc[nH]1)NCCCN(Cc1ccc(Cl)cc1)c1cc(-c2ccccc2)ccn1 | 5.66 µM (active) | –
37 | CC(=O)NCCCN(Cc1ccc(Cl)c(Cl)c1)c1ccc(Br)cn1 | – | 0.436%
38 | O=S(=O)(c1ccc(Cl)cc1)N1CCN(c2nc(-c3ccccc3)nc3ccccc23)CC1 | 5.8 µM (active) | –
39 | O=S(=O)(c1ccccc1)N1CCN(c2nccc(-c3cccs3)n2)CC1 | – | -3.77%
40 | CCC(=O)OCCNc1nc(-c2ccccc2)nc2ccccc12 | 16 µM (active) | –
